Reference: ChEMBL document CHEMBL3988442, “University of Dundee, Small-Polar-MMV Screening Library” (2021)
Out of some 48,000 compounds screened, about 13,000 (27%) showed an effect of 50% or more. This is one part of the list.

Each molecule was assayed on Wolbachia pipientis (assay: Anti-Wolbachia Cell-Based Screen). Conditions: 5 µM.
Type: functional
Parameters: scale not given: in the data most compounds retested in dose-response had high values

| Structure (SMILES) | Percent Effect [%] |
| --- | --- |
| Cc1cccc(CN2CC[C@H]3[C@H]2CCN3C(=O)c2cnn(C)c2)n1.O=C(O)C(F)(F)F.O=C(O)C(F)(F)F | -8.772 |
| CC(C)NC(=O)[C@@H]1C[C@H]2NCC[C@H]2O1.Cl | 109.5 |
| O=C(CC[C@@H]1CCCN2CCCC[C@H]12)NCCc1cc(O)ncn1 | -16.08 |
| CN1C(=O)C2(CCN(Cc3nccn3C)CC2)c2ccccc21.O=C(O)C(F)(F)F | -27.57 |
| O=C(C1CCC1)N1CCC2(CC1)CNCCO2 | -23.25 |
| Cn1cc(CN2CCC[C@]3(C[C@@H](Oc4ccccn4)CO3)C2)cn1.O=C(O)C(F)(F)F.O=C(O)C(F)(F)F | 98.39 |
| O=C(O)C(F)(F)F.O=C(O)C(F)(F)F.O=C1[C@H]2CN(Cc3ccncc3)C[C@H]2CN1c1cncnc1 | -1.722 |
| COc1ncccc1CN1CC[C@H]2O[C@@H](c3nnc(C)o3)CC[C@H]21 | -10.73 |
| COCCNC(=O)c1cn(C(C)(C)C)c2ncccc12 | 1.004 |
| CCN1C[C@@H]2CN(Cc3cccs3)C[C@@H]2C1=O.O=C(O)C(F)(F)F | -3.908 |
| Cc1c(CN2CCCC(C(=O)c3ccc(C(C)(C)C)cc3)C2)cnn1C (centres undefined) | 35.11 |
| COc1ncc(CN2CCC3(CCCN(CC4CCC4)C3)C2)cn1 (centres undefined) | 83.26 |
| COCCn1cc(C(=O)Nc2nc3c(s2)CCC3)c2ccccc21 | 108.8 |
| Cc1cccnc1CC(C)NC1Cc2ccccc2C1 (centres undefined) | -26.27 |
| O=C(c1ccc2c(c1)COC2)N1CCC(Nc2ccccc2)CC1 | 5.047 |
| Cc1ccc2c(n1)N(C)CCN(Cc1ccco1)C2.O=C(O)C(F)(F)F.O=C(O)C(F)(F)F | -3.328 |
| CCN(CC)C(=O)C1CCC2(CCNCC2)CO1.Cl (centres undefined) | 2.217 |
| Cc1cccc(CC(=O)N2CCCC(N(C)CCCN(C)C)C2)c1 (centres undefined) | 81.85 |
| CCCn1cc(C(=O)NCCCC(N)=O)c2ccccc21 | 15.02 |
| CN(C)CCN1CCCC12CCN(C(=O)c1ccncc1)CC2.O=C(O)C(F)(F)F.O=C(O)C(F)(F)F | 105 |
| CC(C)CNC(=O)[C@H]1C[C@@H]2CN(Cc3cccnc3)C[C@H]1O2.O=C(O)C(F)(F)F.O=C(O)C(F)(F)F | 1.995 |
| CC(=O)N1CCC2(CN(CC3CCCC3)C2)C1.O=C(O)C(F)(F)F | -16.93 |
| COc1ncccc1CN1C[C@@H]2OCCN(CCN(C)C)[C@@H]2C1.O=C(O)C(F)(F)F.O=C(O)C(F)(F)F.O=C(O)C(F)(F)F | 17.28 |

| Structure (SMILES) | Percent Effect [%] |
| --- | --- |
| COCCN1CCOCC2(C1)CN(C(=O)c1conc1C)CCO2.O=C(O)C(F)(F)F (centres undefined) | 91.15 |
| CCN1CCN(C(=O)c2cn(Cc3ccccc3)c3ncccc23)CC1 | 118.7 |
| CN(c1ncccc1C#N)C1CCN(CCc2ccccn2)CC1 | 3.648 |
| CCO[C@H]1CN(CC2CC2)[C@@H]2CCCO[C@H]12.O=C(O)C(F)(F)F | 109.7 |
| O=C(C1CCN(S(=O)(=O)N2CCCC2)CC1)N1CCC2(CC1)OCCO2 | 110.6 |
| Cc1cc(CN2C[C@@H]3CCCO[C@@H]3[C@H](NS(C)(=O)=O)C2)no1.O=C(O)C(F)(F)F | -7.292 |
| N#Cc1cccnc1NCCNC(=O)N1CCN2CCCCC2C1 (centres undefined) | -6.324 |
| O=C(c1[nH]c2ccc(Cl)cc2c1Cl)N1CCC2(CC1)OCCO2 | -4.336 |
| OC[C@@H]1[C@@H](c2ccccc2)CN2CCN(c3ccccn3)C[C@H]12 | 121.4 |
| CO[C@H]1CN(CC2CCOCC2)[C@@H]2CCCO[C@H]12.O=C(O)C(F)(F)F | 117.1 |
| O=C(Nc1cccnc1)[C@H]1C[C@@H]2CCN(Cc3nccs3)C[C@@H]2O1.O=C(O)C(F)(F)F.O=C(O)C(F)(F)F | 21.14 |
| CCS(=O)(=O)N1CCN(C)c2ncccc2C1 | 97.89 |
| Cc1noc(C)c1CN1CCCC2(CCN(C(=O)C3CC3)C2)C1 (centres undefined) | 106.9 |
| O=C1CSC(c2ccc(O)c(Cl)c2)c2c(n(C3CCOCC3)[nH]c2=O)N1 (centres undefined) | 12.23 |
| CCN(C)c1nccc(N2CCN[C@H]3CS(=O)(=O)C[C@H]32)n1 | -8.792 |
| CC(Cc1cccc(Cl)c1)NC(=O)NCc1ncnn1C (centres undefined) | -5.872 |
| COCC(=O)NC(C)Cc1cccc(Br)c1 (centres undefined) | -14.37 |
| COc1c(CNCCc2c[nH]c3cc(F)ccc23)c(C)nn1C | 86.39 |
| COCC1CC2(CCN(c3ccccn3)CC2)CN1C(C)C.O=C(O)C(F)(F)F.O=C(O)C(F)(F)F (centres undefined) | 104.7 |
| CC(C)N1[C@H](CN(C)C)C[C@@H]2CN(c3ncc(F)cn3)CC[C@@H]21.O=C(O)C(F)(F)F.O=C(O)C(F)(F)F.O=C(O)C(F)(F)F | 3.695 |
| CCNC(=O)[C@H]1CN(Cc2ccccc2)C[C@@H]1C(=O)c1ccccc1 | 155 |
| Cc1noc(C)c1CN1C[C@H]2CNC[C@H]2C1 | 94.55 |
| O=C(O)C(F)(F)F.O=C(O)C(F)(F)F.O=C(O)C(F)(F)F.c1cc(CN2CCN3C[C@H](Oc4cncnc4)C[C@H]3C2)ccn1 | 106.9 |

| Structure (SMILES) | Percent Effect [%] |
| --- | --- |
| CCC(O)Cn1cc(C2=CCN(Cc3cc(O)nc(C)n3)CC2)cn1 (centres undefined) | 5.407 |
| CCOCC(O)CN1CCN(C(=O)Cc2ccccc2Cl)CC1 (centres undefined) | -8.97 |
| CC(=O)N1CCCC2(CN(Cc3ccncc3)CCO2)C1 (centres undefined) | -7.212 |
| Cc1ncsc1CN1C[C@H](OCc2ccncc2)[C@H]2OCCC[C@H]21.O=C(O)C(F)(F)F.O=C(O)C(F)(F)F | -13.88 |
| COCC1CC2(CCN(c3cccc(C)n3)CC2)CN1C(C)C.O=C(O)C(F)(F)F.O=C(O)C(F)(F)F (centres undefined) | 94.82 |
| CO[C@@H]1CN(Cc2scnc2C)[C@@H]2CCCO[C@@H]21.O=C(O)C(F)(F)F.O=C(O)C(F)(F)F | -11.47 |
| CCS(=O)(=O)N1CCc2ccc(NC(=O)Nc3cccc(C#N)c3)cc21 | 97.92 |
| O=C(O)C(F)(F)F.O=C(O)C(F)(F)F.c1cncc(CO[C@H]2CO[C@@]3(CCN(Cc4ccoc4)C3)C2)c1 | -6.874 |
| c1cncc(CN2CCC3(CCCN(c4nncs4)C3)C2)c1 (centres undefined) | 3.767 |
| Cc1nn(C)c2nc(N3CCCCC3c3cccnc3)sc12 (centres undefined) | 116.8 |
| O=C(Cc1ccc(CO)cc1)N1CCN(CC2CC2)[C@@H]2CS(=O)(=O)C[C@@H]21 | -14.38 |
| CC(C)NC(=O)N1CCOC2(CCCNC2)C1 (centres undefined) | -11.25 |
| CC(C)(C)n1ncc2c1NC(=O)CSC2c1ccsc1 (centres undefined) | 129 |
| CN(C)c1ncc2c(c1C(=O)O)CCN(Cc1ccco1)C2.O=C(O)C(F)(F)F.O=C(O)C(F)(F)F | 87.52 |
| CCNC(=O)c1cn(C(C)(C)C)c2ncccc12 | 133.4 |
| Cc1cccc(CN2CC[C@@H]3[C@@H]2CCN3C(=O)Cc2ccsc2)n1.O=C(O)C(F)(F)F.O=C(O)C(F)(F)F | 119.7 |
| O=C(O)C(F)(F)F.O=C(O)C(F)(F)F.O=C1N(c2cncnc2)CCC12CCCN(Cc1ccccn1)C2 (centres undefined) | -2.82 |
| Cc1noc(C)c1C(=O)N1CCC2(CC1)c1nc[nH]c1CCN2C | 14.77 |
| COc1ccccc1OCCCN1CC=C(c2cnn(C)c2)CC1 | 5.6 |
| CC1CCN(C[C@H]2CN3CC[C@H]2C[C@@H]3CNC(=O)Nc2ccsc2)CC1 | 0.4847 |
| CN(Cc1cncnc1)[C@H]1CN(CC2CC2)[C@@H]2CCCO[C@@H]21.O=C(O)C(F)(F)F.O=C(O)C(F)(F)F | -10.71 |
| Cc1cc(CN2CC[C@]3(C[C@@H](OCC(=O)N(C)C)CO3)C2)no1.O=C(O)C(F)(F)F | 25.8 |
| COCCN1CCO[C@@H]2CN(S(=O)(=O)c3cccnc3)C[C@@H]2C1.O=C(O)C(F)(F)F.O=C(O)C(F)(F)F | 120.4 |

| Structure (SMILES) | Percent Effect [%] |
| --- | --- |
| CC[C@@H]1N(Cc2ccncc2)CCC[C@]12CCC(=O)N2CCOC.O=C(O)C(F)(F)F.O=C(O)C(F)(F)F | 102.9 |
| O=C(O)C(F)(F)F.O=C(O)C(F)(F)F.O=C(O)C(F)(F)F.c1ccc(CN2C[C@@H]3CCCO[C@@H]3[C@H](Nc3ccccn3)C2)nc1 | -7.621 |
| Cc1cnn(CC(C)NCC(=O)NC2CCOCC2)c1 (centres undefined) | 1.556 |
| CCC1CNCc2cc3c(C)ccc(C)c3nc2O1 (centres undefined) | 108.6 |
| Cc1cccc(CN2C(=O)CC[C@H]3[C@@H]2CCN3CC(=O)N(C)C)n1.O=C(O)C(F)(F)F.O=C(O)C(F)(F)F | 6.381 |
| O=C(O)C(F)(F)F.O=C(O)C(F)(F)F.O=C(O)C(F)(F)F.O=C1N(c2cccnc2)CCC12CCCN(Cc1cccnc1)C2 (centres undefined) | -3.646 |
| CCN(C)c1ncc2c(c1C(=O)O)CCN(C1CCOC1)C2.O=C(O)C(F)(F)F.O=C(O)C(F)(F)F (centres undefined) | -4.446 |
| O=C(Nc1cccnc1)[C@H]1CN(Cc2cccs2)C[C@H]2OCC[C@@H]12 | -5.403 |
| Cc1ccc(N2C[C@H]3CCN(Cc4ccncc4)C[C@H]3C2)nn1.O=C(O)C(F)(F)F | 106.9 |
| COc1ccc(CCN)cc1-c1ccc(O)cc1 | -1.441 |
| CCN1CCC2(COCc3cnc(NCC4CC4)nc32)C1.O=C(O)C(F)(F)F (centres undefined) | -6.306 |
| Cc1cccc(CN2CCC3(CCCN(CC(=O)N(C)C)C3)C2)n1.O=C(O)C(F)(F)F (centres undefined) | 2.241 |
| Cc1nc(CC(=O)N(CCN2CCOCC2)Cc2ccco2)c(C)s1 | 5.284 |
| CNC(=O)[C@H]1C[C@@H]2CN(c3cc(OC)ncn3)C[C@@H]2N1C(C)C | -9.424 |
| c1cnc(N2CC[C@@H]3[C@@H]2CCN3Cc2cccs2)nc1 | -7.885 |
| CN1C(=O)CC2(CCNCC2)c2ccccc21 | -12.38 |
| CCCN1C[C@H]2CC[C@@H]1CN(C(=O)Cn1c(C)cc(C)nc1=O)C2 | -4.771 |
| CC(C)C(NC(=O)c1ccccc1F)C(=O)N1CCC2(CC1)OCCO2 (centres undefined) | -11.28 |
| COc1cc(N2CCC[C@]3(C(=O)O)CN(C(C)C)C[C@@H]3C2)ncn1.O=C(O)C(F)(F)F | 8.121 |
| O=C(CSc1ccccn1)N1CCN(CCO)[C@@H]2CS(=O)(=O)C[C@@H]21 | -2.402 |
